Source: the supplement of paper PMC11732987, “Enantioselective OTUD7B fragment discovery through chemoproteomics screening and high-throughput optimisation” (Communications Chemistry, 2025)

Key:
Experiment in all cases: log2 ratio of Biotin-Ahx-Ub-VS probe labelling (compound/DMSO); higher = less target engagement, active = hit call of the paper (q ≤ 0.05, log2 ratio ≤ -1)
Conditions in all cases: treatment time: 3 h
[1] = compound: CCC1N(CCc2sccc12)C(=O)CCl
In short: (§1)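 Compound at 50 or 200 µM, or DMSO, was applied for 3 h in triplicate to HEK293T lysate (495 µg per sample, Tris/CHAPS/IGEPAL buffer with protease inhibitors), after which Biotin-Ahx-Ub-VS was added at 0.5 µM final for 1 h. The labelled DUBs were pulled down with NeutrAvidin, digested with LysC and trypsin, and run by diaPASEF LC-MS/MS. Ratios are averaged base-two logs of compound over DMSO from median-normalised label-free quantities by unpaired t-test, counting only proteins with at least 2 unique peptides.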

[2] = compound: CN1c2ccccc2C(CS1(=O)=O)NC(=O)CCl
In short: as §1

[3] = compound: Cl.ClCC(=O)N1CCc2ncncc2C1
In short: as §1

[4] = compound: Cl.Cn1ncc2C(CCCc12)NC(=O)CCl
In short: as §1

[5] = compound: ClCC(=O)NC1CCOc2ccccc12
In short: as §1

[6] = compound: ClCC(=O)NC1CCCc2ccccc12
In short: (§2)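 These values are averaged ratios of compound to vehicle, tested by unpaired t-test. HEK293T lysate (495 µg per sample) was preincubated in triplicate with compound across a concentration series or vehicle for 3 h and then with Biotin-Ahx-Ub-VS at 0.5 µM final for 1 h. Deubiquitinases carrying the probe were NeutrAvidin-enriched, digested with LysC and trypsin, and measured by diaPASEF LC-MS/MS. Ratios are expressed as log2 from global-median-normalised Spectronaut label-free quantities, and only proteins with two or more unique peptides were included.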

[7] = compound: ClCC(=O)N[C@@H]1CCCc2ccccc12
In short: as §2

[8] = compound: ClCC(=O)N[C@H]1CCCc2ccccc12
In short: as §2

[9] = compound: CCC1N(CCc2cc(OC)c(Cl)cc12)C(=O)CCl
In short: as §1

[10] = compound: CCCC1N(CCc2cc(OC)c(OC)cc12)C(=O)CCl
In short: as §1

[11] = compound: CN(Cc1cccc(Br)c1)C(=O)CCl
In short: as §1

[12] = compound: CN(Cc1cccc(OCc2ccccc2C)c1)C(=O)CCl
In short: as §1

[13] = compound: CN(Cc1ccccc1)C(=O)CCl
In short: as §1

[14] = compound: COc1ccc(CN(C)C(=O)CCl)cc1
In short: as §1

[15] = compound: COc1cccc(CN(CCCc2ccccc2)C(=O)CCl)c1
In short: as §1

[16] = compound: ClCC(=O)N1CCc2cc(Cl)c(Cl)cc2C1
In short: as §1

[17] = compound: ClCC(=O)N1CCc2nc(ncc2C1)-c1ccccc1
In short: as §1

[18] = compound: ClCC(=O)N1CCc2nocc2C1
In short: as §1

[19] = compound: ClCC(=O)N1CCc2scc(Br)c2C1
In short: as §1

[20] = compound: ClCC(=O)NC(C1CCCC1)c1cccs1
In short: as §1

Measured: log2 ratio of Biotin-Ahx-Ub-VS probe labelling

USP12 (UniProt O75317)
UniProt O75317, sequence (O75317 whole entry): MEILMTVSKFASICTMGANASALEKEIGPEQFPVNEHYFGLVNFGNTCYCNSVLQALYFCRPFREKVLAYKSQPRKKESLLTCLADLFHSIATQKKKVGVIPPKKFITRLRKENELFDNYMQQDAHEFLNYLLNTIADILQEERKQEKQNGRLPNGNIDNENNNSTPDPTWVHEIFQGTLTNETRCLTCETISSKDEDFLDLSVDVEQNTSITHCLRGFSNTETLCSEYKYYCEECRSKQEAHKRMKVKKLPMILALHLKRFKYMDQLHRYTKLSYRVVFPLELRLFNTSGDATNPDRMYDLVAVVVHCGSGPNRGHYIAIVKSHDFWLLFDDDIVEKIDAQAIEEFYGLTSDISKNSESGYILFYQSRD
active: [16]; compound concentration: 200uM -2.18
inactive: [1]; compound concentration: 50uM -0.336 | [1]; compound concentration: 200uM -0.364 | [2]; compound concentration: 50uM -0.67 | [2]; compound concentration: 200uM -0.285 | [3]; compound concentration: 50uM -0.414 | [3]; compound concentration: 200uM 0.0587 | [4]; compound concentration: 50uM 0.232 | [4]; compound concentration: 200uM 0.133 | [5]; compound concentration: 50uM -0.0656 | [5]; compound concentration: 200uM -0.128 | [6]; compound concentration: 0.78uM -0.261 | [6]; compound concentration: 1.56uM -0.455 | [6]; compound concentration: 3.13uM -0.802 | [6]; compound concentration: 6.25uM -0.549 | [6]; compound concentration: 12.5uM -0.298 | [6]; compound concentration: 25uM -0.852 | [6]; compound concentration: 50uM -0.524 | [6]; compound concentration: 100uM -0.285 | [6]; compound concentration: 200uM -0.69 | [7]; compound concentration: 0.78uM -0.131 | [7]; compound concentration: 1.56uM 0.0424 | [7]; compound concentration: 3.13uM 0.272 | [7]; compound concentration: 6.25uM 0.0447 | [7]; compound concentration: 12.5uM -0.0347 | [7]; compound concentration: 25uM -0.263 | [7]; compound concentration: 50uM -0.715 | [7]; compound concentration: 100uM -0.0609 | [7]; compound concentration: 200uM -0.175 | [8]; compound concentration: 0.78uM -0.247 | [8]; compound concentration: 1.56uM -0.665 | [8]; compound concentration: 3.13uM 0.0603 | [8]; compound concentration: 6.25uM 0.103 | [8]; compound concentration: 12.5uM -0.0251 | [8]; compound concentration: 25uM -0.184 | [8]; compound concentration: 50uM -0.474 | [8]; compound concentration: 100uM -0.242 | [8]; compound concentration: 200uM -0.748 | [9]; compound concentration: 50uM -0.0261 | [9]; compound concentration: 200uM -0.904 | [10]; compound concentration: 50uM -0.303 | [10]; compound concentration: 200uM -0.368 | [11]; compound concentration: 50uM -0.144 | [11]; compound concentration: 200uM -0.188 | [12]; compound concentration: 50uM -0.484 | [12]; compound concentration: 200uM -0.602 | [13]; compound concentration: 50uM -0.0519 | [13]; compound concentration: 200uM -0.89 | [14]; compound concentration: 50uM -0.0378 | [14]; compound concentration: 200uM -0.439 | [15]; compound concentration: 50uM -0.477 | [15]; compound concentration: 200uM -0.852 | [16]; compound concentration: 50uM -0.202 | [17]; compound concentration: 50uM 0.154 | [17]; compound concentration: 200uM -0.813 | [18]; compound concentration: 50uM -0.195 | [18]; compound concentration: 200uM -0.415 | [19]; compound concentration: 50uM 0.0837 | [19]; compound concentration: 200uM -0.475 | [20]; compound concentration: 50uM 0.0281 | [20]; compound concentration: 200uM -0.0926
